Data: PubChem BioAssay AID2417 (National Center for Advancing Translational Sciences (NCATS), 2010)
Out of some 140,000 compounds screened, about 4,300 (3.1%) were called active. Not shown: some 21% with an inconclusive outcome.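 Rule for the calls: active = readout at or below -70, meaning at least 70% loss of cells showing the perinucleolar compartment, a nuclear body marking cancer cells; inconclusive = readout between -30 and a set limit; inactive = the rest.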 The list comes from a sample in which actives are over-represented; it also holds similar structures and randomly drawn compounds.

Assay: High Content Assay for Compounds that inhibit the Assembly of the Perinucleolar Compartment;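 note: plate controls were DMSO wells for no effect and camptothecin positive control wells for full effect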
Details: PC3M PTB-GFP, PNC prevalence imaging, 16 h; at 10 µM; hits give low values
How it was run: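 Read-out is percentage of cells bearing a perinucleolar compartment, from automated 20x imaging of fixed, Hoechst-stained PC3M PTB-GFP cells. Cells were seeded 4 h, then exposed 16 h to compound (23 nl of library stock) in duplicate plates.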

Activity change (PNC), negative = inhibition, active:
COCCOC(=O)C1=C(C)N=c2s/c(=C\c3cccs3)c(=O)n2C1c1cccs1 (stereo unspecified) -82.9%, CC1Cc2nc(SCC(=O)Nc3ccccc3F)n(C)c(=O)c2S1 (stereo unspecified) -100%, CC(C)Oc1ccc(CC(=O)NNC(=S)Nc2ccc(Br)cc2)cc1 -113%, Cc1ccc(SC(=O)COc2ccc(C)c(C)c2)cc1 -106%, COc1cc(C(=O)Nc2oc(-c3ccccc3)c(-c3ccccc3)c2C#N)cc(OC)c1OC -87.4%, CC1(C)Cc2cccc(OCC(=O)Nc3nccs3)c2O1 -87.8%

Activity change (PNC), negative = inhibition, inactive:
CN(C)CCNC(=O)Nc1cccc(Cl)c1Cl 17.8%, O=[N+]([O-])c1ccc(NCCCO)c(C(F)(F)F)c1 59.3%, CCC1(C(=O)c2ccccc2)C(c2cccc([N+](=O)[O-])c2)C1(C(=O)OC)C(=O)OC (stereo unspecified) -9.15%, COc1ccc(-c2noc(-c3cccc(OC)c3OC)n2)cc1OC 7.54%, Cc1csc(=Nc2ccccc2)n1CCO -25.4%, OC(COc1ccc2ccccc2c1)CN1CCOCC1 (stereo unspecified) 13%, CSCCC(Nc1ccc(S(=O)(=O)N2CCOCC2)cc1[N+](=O)[O-])C(=O)OCC(=O)N(C(C)C)C(C)C (stereo unspecified) -25.5%, CC1CCCN(CCOCCOc2ccccc2-c2ccccc2)C1 (stereo unspecified) 40%, Cc1cccc(NC(=S)N(CCN(C)C)C(C)c2ccco2)c1 (stereo unspecified) 5.52%, COc1cccc(N2C(=O)CC(N3CCN(S(=O)(=O)c4ccccc4)CC3)C2=O)c1 (stereo unspecified) -19.9%, O=C(NC1CCC(O)CC1)c1ccc(S(=O)(=O)NCc2ccco2)cc1 (stereo unspecified) -13.5%, O=C(O)Cc1ccc(NC(=O)c2cccs2)cc1 -2.77%, CC(=O)Nc1ccc(S(=O)(=O)N2CCN(c3ccc([N+](=O)[O-])c(NCCN4CCOCC4)c3)CC2)cc1 -13.1%, COc1cc(NC(=O)COC(=O)CSc2ccc3ccccc3c2)c(C)cc1[N+](=O)[O-] 0.296%, O=C(NC(=S)N1CCN(Cc2ccccc2)CC1)c1ccccc1 -17%, COc1ccc(NC(=S)NCc2cccs2)c(OC)c1 -5.37%, CSc1ccc(/C=C/C(=O)NC23CC4CC(CC(C4)C2)C3)cc1 11.8%, CCc1ccc(C(=O)OCC(=O)Nc2cccc(S(=O)(=O)NC3=NCCCCC3)c2)cc1 14.5%, CC1CCCN(S(=O)(=O)c2ccc(N(C(=O)c3cnccn3)C(C(=O)NC3CCCCC3)c3cccs3)cc2)C1 (stereo unspecified) 13.4%, CCCCCOc1ccc(/C=C/C(=O)NCCc2nc3ccccc3[nH]2)cc1OC 37%, COc1cccc(NC(=O)CN(C)S(=O)(=O)c2ccc(C)cc2)c1 -3.49%, CCC(=O)Nc1c(C)n[nH]c1C 0.725%, O=C(NCCc1ccccc1)C1CCC(Cn2c(=O)c3ccccc3n(Cc3cccnc3)c2=O)CC1 (stereo unspecified) 13.2%, COc1cc(NC(=S)NNC(=O)CC(C)C)c(OC)cc1Cl 20.5%, COCCCN(C(=O)Cn1ncc2c(=O)oc3ccc(C)cc3c21)C(C)c1ccncc1 (stereo unspecified) 3.72%
